Test results taken from PubChem BioAssay (Tox21).
Records with an inconclusive call do not appear. Activity calls are given as the source filed them. Unless noted, calls follow the shape of the dose curve; as a rule, active = well fitted curve in the direction sought with a large enough effect in the repeat runs; inconclusive = weak or mixed curves; inactive = no such curve, though single readings can be large; an effect the other way counts as inactive or inconclusive.

Columns and labels:
[1] = qHTS assay to identify small molecule antagonists of the peroxisome proliferator-activated receptor delta (PPARd) signaling pathway - cell viability counter screen (AID 743213); also: nearly all actives have a fitted effect of over 50% in size; also: potency is read from the fitted curve at half-maximal effect
Method in brief: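 In this counter screen, HEK293H cells carrying a UAS-beta-lactamase reporter are co-treated with test compounds and 300 nM L165041 (final) for 17 h at 37 C; cell viability is quantified by CellTiter-Glo luminescence.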

[2] = qHTS assay to identify small molecule agonists of the farnesoid-X-receptor (FXR) signaling pathway - cell viability counter screen (AID 743218); also: nearly all actives have a fitted effect of over 45% in size
Method in brief: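 FXR-UAS-bla HEK 293T cells, plated 5 h at 37 C, were exposed to compounds for 16 h at 37 C. CellTiter-Glo was then added to the same wells as the bla readout; luminescence read after 30 min at room temperature.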

[3] = qHTS assay to identify small molecule antagonists of the farnesoid-X-receptor (FXR) signaling pathway - cell viability counter screen (AID 743221; active = well fitted cell-killing curve with a large enough effect in the repeat runs, not every such curve was filed as active; also: nearly all actives have a fitted effect of over 50% in size)
Method in brief: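 In GeneBLAzer FXR-UAS-bla HEK 293T cells stimulated with 50 uM chenodeoxycholic acid (final), compounds acted for 16 h at 37 C. Viability was assessed afterwards by CellTiter-Glo luminescence.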

[4] = biological target: Vitamin D3 receptor (Homo sapiens) (UniProt P11473); assay: qHTS assay to identify small molecule agonists of the vitamin D receptor (VDR) signaling pathway (AID 743222; calls by dose curve)
Sequence of Vitamin D3 receptor (Homo sapiens) (P11473 whole entry, looked up): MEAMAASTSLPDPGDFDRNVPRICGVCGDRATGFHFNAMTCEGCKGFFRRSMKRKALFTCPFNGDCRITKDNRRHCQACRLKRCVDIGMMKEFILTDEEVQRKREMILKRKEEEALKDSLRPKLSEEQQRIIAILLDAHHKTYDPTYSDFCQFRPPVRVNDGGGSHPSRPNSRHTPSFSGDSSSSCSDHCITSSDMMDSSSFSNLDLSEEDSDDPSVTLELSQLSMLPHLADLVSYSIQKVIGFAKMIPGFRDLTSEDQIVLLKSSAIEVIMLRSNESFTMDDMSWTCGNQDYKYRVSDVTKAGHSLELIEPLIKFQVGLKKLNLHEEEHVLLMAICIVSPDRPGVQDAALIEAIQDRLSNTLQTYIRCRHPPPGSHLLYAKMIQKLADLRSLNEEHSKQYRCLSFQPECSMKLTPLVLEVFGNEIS
Method in brief: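 VDR-bla cells were plated 4 h at 37C/5% CO2, then exposed to compounds in DMSO for 16 h. After LiveBLAzer B/G FRET substrate addition and 2 h at room temperature, beta-lactamase reporter fluorescence was read.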

[5] = biological target: Vitamin D3 receptor (Homo sapiens) (UniProt P11473); assay: qHTS assay to identify small molecule antagonists of the vitamin D receptor (VDR) signaling pathway (AID 743223; active = well fitted inhibition curve with a large enough effect in the signal ratio in the repeat runs, not every such curve was filed as active; the % refers to the signal ratio)
Method in brief: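 Agonist 1alpha,25-dihydroxyvitamin D3 (3 nM in well) was added with each compound to VDR-bla cells preincubated 4 h. Cells stood 16 h at 37C, then FRET substrate 2 h at room temperature; fluorescence intensity recorded.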

[6] = qHTS assay to identify small molecule agonists of the vitamin D receptor (VDR) signaling pathway - cell viability counter screen (AID 743224); also: series mostly up to about 63 µM; nearly all actives have a fitted effect of over 50% in size
Method in brief: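 VDR-bla cells were preincubated 4 h at 37C/5% CO2, then exposed to compounds for 16 h. After the 2 h room-temperature bla FRET read, CellTiter-Glo was added to the same wells and luminescence read after 30 min.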

[7] = qHTS assay to identify small molecule antagonists of the vitamin D receptor (VDR) signaling pathway - cell viability counter screen (AID 743225); also: nearly all actives have a fitted effect of over 50% in size
Method in brief: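 Luminescent cell viability (CellTiter-Glo) in VDR-bla HEK 293T cells after 16 h compound exposure at 37C in the presence of 3 nM final 1-alpha,25-dihydroxy vitamin D3.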

[8] = qHTS assay to identify small molecule agonists of the NFkB signaling pathway (AID 1159509; active = well fitted curve in the direction sought with a large enough effect in the signal ratio in the repeat runs, not every such curve was filed as active; the % refers to the signal ratio; also: series mostly up to about 61 µM)
Method in brief: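 NFkB-bla ME-180 cells carry a beta-lactamase reporter under an NF-kB response element. They were plated overnight, then exposed to compounds for 5 h at 37 C. Read-out is LiveBLAzer FRET after 1.5 hr at room temperature (405 nm excitation; 460/530 nm emission).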

[9] = qHTS assay to identify small molecule agonists of the NFkB signaling pathway - cell viability counter screen (AID 1159515; calls by dose curve; also: series mostly up to about 61 µM; nearly all actives have a fitted effect of over 55% in size)
Method in brief: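 NFkB-bla ME-180 cells, 2,000/well, were plated overnight at 37 C, 5% CO2, then exposed to compounds in DMSO for 5 hr. After the bla FRET read, CellTiter-Glo was added to the same wells; luminescence was read after 30 min at room temperature.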

[10] = qHTS assay to identify small molecule agonists of the endoplasmic reticulum stress response signaling pathway (AID 1159516; active = well fitted activation curve with a large enough effect in the signal ratio in the repeat runs, not every such curve was filed as active; the % refers to the signal ratio)
Method in brief: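 CellSensor ESRE-bla HeLa cells, carrying a beta-lactamase reporter driven by the ER stress response element, were plated overnight and exposed to compounds for 5 hr at 37 C. Reporter activity was read as FRET substrate fluorescence after 2 hr at room temperature.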

[11] = qHTS assay to identify small molecule agonists of the endoplasmic reticulum stress response signaling pathway - cell viability counter screen (AID 1159517; calls by dose curve)
Method in brief: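 HeLa cells carrying an ESRE-driven beta-lactamase reporter receive compound for 5 hr at 37 C. Cell viability is then gauged with CellTiter-Glo by luminescence, 30 min at room temperature.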

[12] = qHTS assay to identify small molecule antagonists of the retinoid-related orphan receptor gamma (ROR-gamma) signaling pathway - cell viability counter screen (AID 1159520); also: nearly all actives have a fitted effect of over 50% in size
Method in brief: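 Cytotoxicity was read from cellular ATP (CellTiter-Glo luminescence) after 16 hr at 37 C with 1 uM doxycycline induction. The inducer was added 2 hr after compound transfer to Tet-on ROR gamma CHO cells.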

[13] = biological target: Nuclear receptor ROR-gamma (Homo sapiens) (UniProt P51449); assay: qHTS assay to identify small molecule antagonists of the retinoid-related orphan receptor gamma (ROR-gamma) signaling pathway (AID 1159521)
Method in brief: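 CHO cells expressing RORγ under a TET-on promoter, luciferase under RORE control. Dox 1 uM final, 16 h; compounds added 2 h prior. Luminescence decrease measured.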

[14] = qHTS assay to identify small molecule agonists of the AP-1 signaling pathway - cell viability counter screen (AID 1159525; calls by dose curve; also: nearly all actives have a fitted effect of over 55% in size)
Method in brief: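 Luminescent ATP readout (Cell Titer Glo, 30 min RT), normalised to DMSO and tetra n-octyl ammonium bromide controls. Cells were ME-180 AP-1-bla in 0.5% dialyzed FBS Opti-MEM, with a 5 h, 37 °C compound exposure.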

[15] = qHTS assay to identify small molecule agonists of the AP-1 signaling pathway (AID 1159526; calls by dose curve)
[16] = biological target: Peroxisome proliferator-activated receptor delta (Homo sapiens) (UniProt Q03181); assay: qHTS assay to identify small molecule antagonists of the peroxisome proliferator-activated receptor delta (PPARd) signaling pathway (AID 743215; active = well fitted inhibition curve with a large enough effect in the signal ratio in the repeat runs, not every such curve was filed as active; the % refers to the signal ratio;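 also: cells stimulated with agonist L165041 at 300 nM final during compound exposure; series mostly up to about 62 µM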)
Sequence of Peroxisome proliferator-activated receptor delta (Homo sapiens) (Q03181 whole entry, looked up): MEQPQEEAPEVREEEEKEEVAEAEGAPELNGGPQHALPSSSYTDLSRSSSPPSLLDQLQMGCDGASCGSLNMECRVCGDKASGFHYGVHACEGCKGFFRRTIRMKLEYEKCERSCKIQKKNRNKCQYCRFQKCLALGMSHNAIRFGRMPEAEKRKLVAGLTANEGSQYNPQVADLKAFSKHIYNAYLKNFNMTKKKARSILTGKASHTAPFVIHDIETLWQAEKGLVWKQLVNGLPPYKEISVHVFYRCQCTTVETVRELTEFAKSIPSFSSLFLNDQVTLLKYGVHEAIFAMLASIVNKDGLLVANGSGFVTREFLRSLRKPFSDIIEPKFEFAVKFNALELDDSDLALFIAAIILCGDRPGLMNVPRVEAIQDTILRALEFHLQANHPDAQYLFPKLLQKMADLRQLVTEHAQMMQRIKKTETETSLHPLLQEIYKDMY
Method in brief: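 PPARd UAS-bla HEK293H cells were pre-incubated 5 h at 37 C, then given test compounds in DMSO plus agonist L165041 (300 nM final). After 17 h at 37 C, beta-lactamase FRET substrate was added; fluorescence read after 2 h at room temperature.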

[17] = biological target: Bile acid receptor (Homo sapiens) (UniProt Q96RI1); assay: qHTS assay to identify small molecule antagonists of the farnesoid-X-receptor (FXR) signaling pathway (AID 743217; active = well fitted inhibition curve with a large enough effect in the signal ratio in the repeat runs, not every such curve was filed as active; the % refers to the signal ratio)
Sequence of Bile acid receptor (Homo sapiens) (Q96RI1 whole entry, looked up): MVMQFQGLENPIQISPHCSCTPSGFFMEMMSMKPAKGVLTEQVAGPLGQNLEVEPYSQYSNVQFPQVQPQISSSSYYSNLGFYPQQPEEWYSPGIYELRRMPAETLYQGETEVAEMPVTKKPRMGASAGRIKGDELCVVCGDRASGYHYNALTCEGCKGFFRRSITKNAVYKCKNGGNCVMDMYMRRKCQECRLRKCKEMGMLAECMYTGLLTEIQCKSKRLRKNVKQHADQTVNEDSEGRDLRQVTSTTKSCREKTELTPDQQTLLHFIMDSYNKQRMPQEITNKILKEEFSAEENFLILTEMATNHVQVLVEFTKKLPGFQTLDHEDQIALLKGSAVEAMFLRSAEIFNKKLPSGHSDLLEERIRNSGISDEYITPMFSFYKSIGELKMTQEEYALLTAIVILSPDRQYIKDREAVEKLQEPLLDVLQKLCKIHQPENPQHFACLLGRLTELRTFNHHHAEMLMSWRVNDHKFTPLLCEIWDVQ
Method in brief: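 FXR-UAS-bla HEK 293T cells pre-incubated 5 h at 37 °C, then exposed to compounds with chenodeoxycholic acid (50 uM final) for 16 h at 37 °C. Beta-lactamase reporter read by LiveBLAzer B/G FRET substrate fluorescence after 2 h at room temperature.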

[18] = biological target: Bile acid receptor (Homo sapiens) (UniProt Q96RI1); assay: qHTS assay to identify small molecule agonists of the farnesoid-X-receptor (FXR) signaling pathway (AID 743220; active = well fitted activation curve with a large enough effect in the signal ratio in the repeat runs, not every such curve was filed as active; the % refers to the signal ratio)
Method in brief: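 Beta-lactamase reporter under UAS control in GeneBLAzer FXR HEK 293T cells (5000/well) measured with LiveBLAzer FRET substrate after 2 h at room temperature. Compound exposure lasted 16 h at 37C.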

[19] = biological target: Retinoic acid receptor RXR-alpha (Homo sapiens) (UniProt P19793); assay: qHTS assay to identify small molecule agonists of the RXR signaling pathway (AID 1159527; calls by dose curve; also: nearly all actives have a fitted effect of over 35% in size)
Sequence of Retinoic acid receptor RXR-alpha (Homo sapiens) (P19793 whole entry, looked up): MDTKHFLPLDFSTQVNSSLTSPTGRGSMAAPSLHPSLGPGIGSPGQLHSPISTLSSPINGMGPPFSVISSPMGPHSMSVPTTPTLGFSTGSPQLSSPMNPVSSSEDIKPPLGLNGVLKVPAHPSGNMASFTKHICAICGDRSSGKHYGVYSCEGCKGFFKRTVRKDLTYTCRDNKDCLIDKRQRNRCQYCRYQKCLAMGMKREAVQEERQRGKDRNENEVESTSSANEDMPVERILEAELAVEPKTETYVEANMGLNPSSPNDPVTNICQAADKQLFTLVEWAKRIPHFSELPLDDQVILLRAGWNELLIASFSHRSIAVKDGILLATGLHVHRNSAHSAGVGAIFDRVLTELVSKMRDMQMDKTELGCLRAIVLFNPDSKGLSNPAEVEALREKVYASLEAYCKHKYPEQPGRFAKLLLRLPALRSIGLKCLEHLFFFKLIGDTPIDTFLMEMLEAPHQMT
Method in brief: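 Beta-lactamase reporter assay, agonist format. Engineered HEK 293T line, charcoal-stripped FBS at 2%, overnight (16 hr) exposure, fluorescence at 460 and 530 nm after 405 nm excitation.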

[20] = qHTS assay to identify small molecule agonists of the RXR signaling pathway - cell viability counter screen (AID 1159529)
Method in brief: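 Same-well viability check after the LiveBLAzer FRET read: CellTiter-Glo added, luminescence measured after 30 min at room temperature. Reporter HEK 293T cells had been treated with compounds for 16 hr following a 5 hr preincubation.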

Measured: Potency

COc1ccnc2c1CCCCC2S(=O)c1nc2ccccc2[nH]1 (centres undefined)
inactive: [1] | [2] | [3] | [4] | [5] | [6] | [7] | [8] | [9] | [10] | [11] | [12] | [13] | [14] | [15]

OCC(O)c1ccccc1 (centres undefined)
inactive: [1] | [16] | [2] | [4] | [6] | [8] | [9] | [10] | [11] | [12] | [13] | [14] | [15]

CCN(CCCCOC(=O)c1ccc(OC)c(OC)c1)C(C)Cc1ccc(OC)cc1 (centres undefined)
inactive: [3] | [5] | [6] | [8] | [9] | [10] | [11] | [12] | [13] | [14] | [15]

O=C(c1ccco1)N1CCNCC1
inactive: [1] | [16] | [17] | [2] | [18] | [3] | [6] | [7] | [8] | [9] | [10] | [11] | [12] | [13] | [14] | [19] | [20]

CCCC1CCOC(C)S1 (centres undefined)
active: [1] 4.9 µM
inactive: [2] | [5] | [6] | [7] | [8] | [9] | [10] | [11] | [13] | [14] | [15] | [20]

Cc1cc(SC2=C(O)C[C@@](CCc3ccc(N)cc3)(C(C)C)OC2=O)c(C(C)(C)C)cc1CO
inactive: [1] | [2] | [18] | [3] | [4] | [5] | [6] | [8] | [9] | [10] | [11] | [13] | [14] | [15] | [20]

CCCC(=O)OCCC(C)C
inactive: [16] | [17] | [2] | [18] | [3] | [4] | [7] | [8] | [9] | [10] | [11] | [13] | [14] | [15] | [20]
